Holding throughout (experiment): DAPPL (digital affinity profiling via proximity ligation, sequencing); 10 mM Tris-HCl pH 7.5, 50 mM NaCl, 1 mM DTT, 4% glycerol, room temperature, 30 min; GST-TFs on glutathione beads, 16-mer random dsDNA library, 0.1% formaldehyde crosslink after washing; high values mean tight binding
Assay [1] concerns the target T1, FLI1 (Homo sapiens, UniProt Q01543 1-452).
T1 sequence: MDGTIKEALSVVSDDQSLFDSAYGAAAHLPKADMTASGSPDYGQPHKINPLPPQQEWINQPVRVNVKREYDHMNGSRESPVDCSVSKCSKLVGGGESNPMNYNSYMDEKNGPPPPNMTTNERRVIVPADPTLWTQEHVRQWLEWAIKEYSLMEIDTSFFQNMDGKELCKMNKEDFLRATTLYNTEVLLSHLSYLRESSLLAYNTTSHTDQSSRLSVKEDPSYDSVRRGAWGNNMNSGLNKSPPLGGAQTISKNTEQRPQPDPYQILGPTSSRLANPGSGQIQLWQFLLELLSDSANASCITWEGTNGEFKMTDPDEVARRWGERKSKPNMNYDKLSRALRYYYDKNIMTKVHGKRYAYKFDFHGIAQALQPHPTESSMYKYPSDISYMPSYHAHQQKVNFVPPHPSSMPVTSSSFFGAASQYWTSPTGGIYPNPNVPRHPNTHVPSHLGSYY
The following applies: protein: recombinant; tags: N-terminal GST; dsDNA, one strand shown. Put shortly:
(§1)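 In yeast, human transcription factors were expressed with a GST fusion, then pulled down on glutathione beads and given DNA barcodes. Pooled with a tag-only sample, they were exposed to 200 nmole of a 16-mer random double-stranded DNA library (Tris/NaCl/DTT/glycerol buffer, room temperature, 30 min), washed, crosslinked with 0.1% formaldehyde, proximity-ligated using BsaI/T4 ligase for 1 h at 37 °C, PCR-amplified and read on an Illumina NextSeq500. Each hexamer's frequency of reads for a factor, divided by the matching frequency for the tag-only sample, gives the binding signal.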

For assay [2], the target named is T2, ELK1 (Homo sapiens, UniProt P19419 1-428).
T2 sequence: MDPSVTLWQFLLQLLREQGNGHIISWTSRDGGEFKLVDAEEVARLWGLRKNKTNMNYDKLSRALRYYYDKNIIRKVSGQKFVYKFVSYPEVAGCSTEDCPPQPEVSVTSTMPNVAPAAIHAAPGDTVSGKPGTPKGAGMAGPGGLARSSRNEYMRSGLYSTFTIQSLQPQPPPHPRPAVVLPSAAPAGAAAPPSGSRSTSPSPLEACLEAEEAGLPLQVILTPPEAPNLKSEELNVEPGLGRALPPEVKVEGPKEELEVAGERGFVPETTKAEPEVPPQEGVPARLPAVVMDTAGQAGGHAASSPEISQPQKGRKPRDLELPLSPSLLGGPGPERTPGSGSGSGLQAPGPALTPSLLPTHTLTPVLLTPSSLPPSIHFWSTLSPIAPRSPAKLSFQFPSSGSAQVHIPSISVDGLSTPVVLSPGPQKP
Conditions: protein: recombinant; tags: N-terminal GST; dsDNA, one strand shown. Put shortly: as §1

The target of assay [3] is T3, GABPA (Homo sapiens, UniProt Q06546 1-454).
T3 sequence: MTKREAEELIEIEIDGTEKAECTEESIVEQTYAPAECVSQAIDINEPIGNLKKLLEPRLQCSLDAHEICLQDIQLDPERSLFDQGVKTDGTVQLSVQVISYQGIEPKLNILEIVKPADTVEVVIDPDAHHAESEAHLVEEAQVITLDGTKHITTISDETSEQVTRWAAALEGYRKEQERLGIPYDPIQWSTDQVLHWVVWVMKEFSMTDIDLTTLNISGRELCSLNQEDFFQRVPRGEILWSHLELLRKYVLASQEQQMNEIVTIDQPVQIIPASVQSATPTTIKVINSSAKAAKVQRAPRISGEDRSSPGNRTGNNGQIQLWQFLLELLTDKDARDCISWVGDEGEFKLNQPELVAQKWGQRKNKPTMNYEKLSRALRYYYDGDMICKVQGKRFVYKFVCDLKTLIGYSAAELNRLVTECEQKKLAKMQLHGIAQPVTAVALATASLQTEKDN
Conditions: protein: recombinant; tags: N-terminal GST; dsDNA, one strand shown. Put shortly:
as §1

The target in assay [4] is T4, ERG (Homo sapiens, UniProt P11308 1-479).
T4 sequence: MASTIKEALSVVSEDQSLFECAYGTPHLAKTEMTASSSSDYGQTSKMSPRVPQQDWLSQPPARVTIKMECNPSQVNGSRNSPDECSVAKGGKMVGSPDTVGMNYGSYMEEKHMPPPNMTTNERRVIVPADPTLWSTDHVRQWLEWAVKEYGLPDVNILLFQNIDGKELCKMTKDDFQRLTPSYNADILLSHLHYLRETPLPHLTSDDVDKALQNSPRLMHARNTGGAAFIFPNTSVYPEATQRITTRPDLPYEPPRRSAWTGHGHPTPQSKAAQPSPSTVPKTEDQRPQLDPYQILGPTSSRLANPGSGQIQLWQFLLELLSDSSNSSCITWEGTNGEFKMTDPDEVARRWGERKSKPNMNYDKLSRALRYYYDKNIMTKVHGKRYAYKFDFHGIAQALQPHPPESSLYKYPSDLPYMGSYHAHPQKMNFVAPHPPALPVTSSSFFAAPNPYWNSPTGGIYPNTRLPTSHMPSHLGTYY
Conditions: protein: recombinant; tags: N-terminal GST; dsDNA, one strand shown. Put shortly: as §1

Assay [5] deals with ELF1 (Homo sapiens, UniProt P32519 1-619). Conditions: protein: recombinant; tags: N-terminal GST; dsDNA, one strand shown. An outline of the steps:
as §1

The target in assay [6] is T5, EHF (Homo sapiens, UniProt Q9NZC4 1-300).
T5 sequence: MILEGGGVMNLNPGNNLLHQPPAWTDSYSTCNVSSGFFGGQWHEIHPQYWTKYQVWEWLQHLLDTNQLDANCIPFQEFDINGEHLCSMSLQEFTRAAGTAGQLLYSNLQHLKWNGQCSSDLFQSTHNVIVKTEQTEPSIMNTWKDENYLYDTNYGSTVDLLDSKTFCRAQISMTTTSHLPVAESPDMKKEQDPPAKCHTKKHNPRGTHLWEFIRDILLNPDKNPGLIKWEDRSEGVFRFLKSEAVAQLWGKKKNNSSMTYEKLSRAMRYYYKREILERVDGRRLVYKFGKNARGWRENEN
The following applies: protein: recombinant; tags: N-terminal GST; dsDNA, one strand shown. An outline of the steps: as §1

In assay [7] the target is SPI1 (Homo sapiens, UniProt P17947 1-270). The following applies: protein: recombinant; tags: N-terminal GST; dsDNA, one strand shown. An outline of the steps: as §1
In assay [8] the target is SPIB (Homo sapiens, UniProt Q01892 1-262). Conditions: protein: recombinant; tags: N-terminal GST; dsDNA, one strand shown. Put shortly:
as §1

Assay [9] has as its target T6, ELK3 (Homo sapiens, UniProt P41970 1-407).
T6 sequence: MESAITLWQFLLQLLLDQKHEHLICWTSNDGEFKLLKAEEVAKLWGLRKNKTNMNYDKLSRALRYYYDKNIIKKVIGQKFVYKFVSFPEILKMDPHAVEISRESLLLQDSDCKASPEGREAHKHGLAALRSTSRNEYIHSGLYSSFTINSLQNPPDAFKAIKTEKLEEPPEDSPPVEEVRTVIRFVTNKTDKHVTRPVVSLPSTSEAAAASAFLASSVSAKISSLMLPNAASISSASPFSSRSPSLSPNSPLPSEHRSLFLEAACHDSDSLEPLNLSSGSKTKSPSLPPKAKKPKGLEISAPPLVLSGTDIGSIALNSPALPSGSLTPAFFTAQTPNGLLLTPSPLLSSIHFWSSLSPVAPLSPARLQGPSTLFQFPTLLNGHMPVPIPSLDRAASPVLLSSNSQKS
The following applies: protein: recombinant; tags: N-terminal GST; dsDNA, one strand shown. Put shortly:
as §1

Assay [10] has as its target T7, FEV (Homo sapiens, UniProt Q99581 1-238).
T7 sequence: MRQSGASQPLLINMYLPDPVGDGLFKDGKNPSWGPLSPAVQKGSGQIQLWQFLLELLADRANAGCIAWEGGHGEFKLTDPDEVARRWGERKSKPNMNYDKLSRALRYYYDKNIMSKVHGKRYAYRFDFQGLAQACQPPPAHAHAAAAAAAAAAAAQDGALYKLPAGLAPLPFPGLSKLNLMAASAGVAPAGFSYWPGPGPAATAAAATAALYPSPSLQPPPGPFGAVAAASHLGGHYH
Conditions: protein: recombinant; tags: N-terminal GST; dsDNA, one strand shown. Put shortly: as §1

In assay [11] the target is ETV5 (Homo sapiens, UniProt P41161 1-510). Conditions: protein: recombinant; tags: N-terminal GST; dsDNA, one strand shown. Put shortly: as §1
Chain of ETV5 (P41161 whole entry): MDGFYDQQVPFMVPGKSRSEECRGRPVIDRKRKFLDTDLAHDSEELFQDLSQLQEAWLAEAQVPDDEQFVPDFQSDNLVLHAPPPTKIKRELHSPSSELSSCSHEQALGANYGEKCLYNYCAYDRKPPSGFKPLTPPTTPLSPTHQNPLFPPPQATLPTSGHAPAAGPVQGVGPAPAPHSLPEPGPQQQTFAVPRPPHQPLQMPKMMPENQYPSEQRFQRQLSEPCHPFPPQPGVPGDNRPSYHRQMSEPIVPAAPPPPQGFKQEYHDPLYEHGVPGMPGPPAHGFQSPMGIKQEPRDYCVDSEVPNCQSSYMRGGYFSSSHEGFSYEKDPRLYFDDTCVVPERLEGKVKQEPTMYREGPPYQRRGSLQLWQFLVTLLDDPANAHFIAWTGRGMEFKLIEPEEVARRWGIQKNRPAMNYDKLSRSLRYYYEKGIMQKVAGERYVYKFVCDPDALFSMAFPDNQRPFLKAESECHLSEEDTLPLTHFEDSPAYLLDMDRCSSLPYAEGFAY
The target in assay [12] is HSF1 (Homo sapiens, UniProt Q00613 1-529). The following applies: protein: recombinant; tags: N-terminal GST; chain copies: 3; dsDNA, one strand shown. An outline of the steps: as §1
Chain of HSF1 (Q00613 whole entry): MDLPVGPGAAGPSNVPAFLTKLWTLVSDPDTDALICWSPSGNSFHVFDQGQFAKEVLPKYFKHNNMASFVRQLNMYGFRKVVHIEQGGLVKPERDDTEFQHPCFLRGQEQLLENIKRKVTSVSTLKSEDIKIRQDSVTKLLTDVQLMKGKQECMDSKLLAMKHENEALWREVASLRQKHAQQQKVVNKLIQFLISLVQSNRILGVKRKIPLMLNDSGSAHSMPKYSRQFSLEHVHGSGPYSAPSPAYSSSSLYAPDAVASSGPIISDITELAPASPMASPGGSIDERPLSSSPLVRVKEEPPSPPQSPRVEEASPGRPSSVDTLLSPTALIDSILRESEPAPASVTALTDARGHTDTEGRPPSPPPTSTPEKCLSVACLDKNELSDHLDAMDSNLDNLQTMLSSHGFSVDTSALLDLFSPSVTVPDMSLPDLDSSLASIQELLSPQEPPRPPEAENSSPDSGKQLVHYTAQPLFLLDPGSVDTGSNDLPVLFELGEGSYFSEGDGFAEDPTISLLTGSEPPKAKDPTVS
Assay [13] addresses T8, SPIC (Homo sapiens, UniProt Q8N5J4 1-248).
T8 sequence: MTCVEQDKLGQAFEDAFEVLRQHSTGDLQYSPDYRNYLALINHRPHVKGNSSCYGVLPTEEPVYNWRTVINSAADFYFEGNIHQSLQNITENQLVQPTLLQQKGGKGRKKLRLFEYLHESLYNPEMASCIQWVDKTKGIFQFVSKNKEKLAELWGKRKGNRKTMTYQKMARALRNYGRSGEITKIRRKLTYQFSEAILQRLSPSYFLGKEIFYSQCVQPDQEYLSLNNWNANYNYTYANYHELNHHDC
Conditions: protein: recombinant; tags: N-terminal GST; dsDNA, one strand shown. An outline of the steps:
as §1

Assay [14] has as its target ELF4 (Homo sapiens, UniProt Q99607 1-663). Conditions: protein: recombinant; tags: N-terminal GST; dsDNA, one strand shown. An outline of the steps: as §1
Assay [15] deals with T9, ELK4 (Homo sapiens, UniProt P28324-2 1-405).
T9 sequence: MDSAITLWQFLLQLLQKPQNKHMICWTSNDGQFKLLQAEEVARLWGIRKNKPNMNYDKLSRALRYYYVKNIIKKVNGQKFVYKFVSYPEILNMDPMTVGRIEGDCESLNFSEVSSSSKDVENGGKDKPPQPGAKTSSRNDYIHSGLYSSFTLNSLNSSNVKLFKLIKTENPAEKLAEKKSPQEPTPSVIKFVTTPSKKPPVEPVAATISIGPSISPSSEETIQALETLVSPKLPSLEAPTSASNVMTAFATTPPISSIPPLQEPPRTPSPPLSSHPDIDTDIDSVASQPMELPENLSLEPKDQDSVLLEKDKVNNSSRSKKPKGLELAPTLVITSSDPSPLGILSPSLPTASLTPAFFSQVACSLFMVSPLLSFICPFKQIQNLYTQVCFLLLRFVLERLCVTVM
The following applies: protein: recombinant; tags: N-terminal GST; dsDNA, one strand shown. An outline of the steps:
as §1

Assay [16] addresses T10, ETV2 (Homo sapiens, UniProt O00321 1-342).
T10 sequence: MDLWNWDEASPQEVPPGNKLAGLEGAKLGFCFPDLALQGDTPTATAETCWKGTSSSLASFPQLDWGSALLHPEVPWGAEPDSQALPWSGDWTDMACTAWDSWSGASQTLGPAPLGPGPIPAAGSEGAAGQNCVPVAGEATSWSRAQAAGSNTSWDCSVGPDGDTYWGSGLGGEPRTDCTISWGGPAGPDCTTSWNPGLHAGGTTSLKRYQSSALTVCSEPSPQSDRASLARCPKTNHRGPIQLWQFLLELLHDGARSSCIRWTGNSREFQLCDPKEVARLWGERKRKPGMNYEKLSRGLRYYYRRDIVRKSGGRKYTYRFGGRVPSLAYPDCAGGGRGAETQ
The following applies: protein: recombinant; tags: N-terminal GST; dsDNA, one strand shown. Put shortly:
as §1

The target of assay [17] is T11, ELF3 (Homo sapiens, UniProt P78545 1-371).
T11 sequence: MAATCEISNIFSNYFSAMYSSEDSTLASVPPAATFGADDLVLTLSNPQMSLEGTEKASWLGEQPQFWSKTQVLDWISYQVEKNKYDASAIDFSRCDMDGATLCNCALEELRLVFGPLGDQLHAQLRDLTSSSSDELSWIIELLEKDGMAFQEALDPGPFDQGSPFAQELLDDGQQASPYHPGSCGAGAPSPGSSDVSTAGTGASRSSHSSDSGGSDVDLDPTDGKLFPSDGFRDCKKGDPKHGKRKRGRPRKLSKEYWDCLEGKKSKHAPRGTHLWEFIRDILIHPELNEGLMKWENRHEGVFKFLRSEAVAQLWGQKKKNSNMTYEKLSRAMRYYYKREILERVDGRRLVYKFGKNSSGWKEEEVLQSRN
The following applies: protein: recombinant; tags: N-terminal GST; dsDNA, one strand shown. Put shortly:
as §1

For assay [18], the target named is CRX (Homo sapiens, UniProt O43186 1-299). The following applies: protein: recombinant; tags: N-terminal GST; dsDNA, one strand shown. Put shortly: as §1
Chain of CRX (O43186 whole entry): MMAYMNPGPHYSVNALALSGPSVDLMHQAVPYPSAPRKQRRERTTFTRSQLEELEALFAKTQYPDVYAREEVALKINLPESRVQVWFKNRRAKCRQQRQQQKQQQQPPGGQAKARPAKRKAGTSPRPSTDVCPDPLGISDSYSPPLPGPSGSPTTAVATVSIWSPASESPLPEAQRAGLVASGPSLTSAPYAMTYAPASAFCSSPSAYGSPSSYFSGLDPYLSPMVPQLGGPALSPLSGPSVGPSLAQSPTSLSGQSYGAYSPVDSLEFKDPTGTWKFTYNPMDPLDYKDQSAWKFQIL
Assay [19] addresses ETV1 (Homo sapiens, UniProt P50549 1-477). Conditions: protein: recombinant; tags: N-terminal GST; dsDNA, one strand shown. Put shortly: as §1

Chain of ELF4 (Q99607 whole entry): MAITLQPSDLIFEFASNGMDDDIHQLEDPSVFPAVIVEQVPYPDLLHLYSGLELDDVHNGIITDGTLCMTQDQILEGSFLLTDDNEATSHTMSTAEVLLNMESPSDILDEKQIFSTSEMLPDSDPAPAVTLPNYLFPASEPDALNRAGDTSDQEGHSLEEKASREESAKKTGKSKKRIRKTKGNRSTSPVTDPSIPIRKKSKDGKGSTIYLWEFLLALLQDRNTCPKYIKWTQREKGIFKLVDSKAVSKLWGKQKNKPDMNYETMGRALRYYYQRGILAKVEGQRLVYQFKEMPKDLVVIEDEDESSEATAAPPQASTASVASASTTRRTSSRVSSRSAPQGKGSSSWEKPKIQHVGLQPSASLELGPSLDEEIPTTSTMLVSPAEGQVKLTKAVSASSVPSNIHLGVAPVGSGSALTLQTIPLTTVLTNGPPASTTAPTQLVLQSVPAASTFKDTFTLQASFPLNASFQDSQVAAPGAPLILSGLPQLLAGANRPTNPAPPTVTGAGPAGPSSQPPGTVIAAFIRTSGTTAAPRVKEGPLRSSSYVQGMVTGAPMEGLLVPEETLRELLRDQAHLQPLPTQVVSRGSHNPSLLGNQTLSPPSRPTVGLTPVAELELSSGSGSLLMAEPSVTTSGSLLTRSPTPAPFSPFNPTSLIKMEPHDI
Chain of SPIB (Q01892 whole entry): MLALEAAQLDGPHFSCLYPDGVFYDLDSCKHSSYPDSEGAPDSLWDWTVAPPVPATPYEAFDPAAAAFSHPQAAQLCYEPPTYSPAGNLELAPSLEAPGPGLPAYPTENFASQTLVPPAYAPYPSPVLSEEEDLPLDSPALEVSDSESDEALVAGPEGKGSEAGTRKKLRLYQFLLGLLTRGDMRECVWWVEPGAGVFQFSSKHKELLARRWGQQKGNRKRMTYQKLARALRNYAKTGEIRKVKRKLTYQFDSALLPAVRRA
Chain of ELF1 (P32519 whole entry): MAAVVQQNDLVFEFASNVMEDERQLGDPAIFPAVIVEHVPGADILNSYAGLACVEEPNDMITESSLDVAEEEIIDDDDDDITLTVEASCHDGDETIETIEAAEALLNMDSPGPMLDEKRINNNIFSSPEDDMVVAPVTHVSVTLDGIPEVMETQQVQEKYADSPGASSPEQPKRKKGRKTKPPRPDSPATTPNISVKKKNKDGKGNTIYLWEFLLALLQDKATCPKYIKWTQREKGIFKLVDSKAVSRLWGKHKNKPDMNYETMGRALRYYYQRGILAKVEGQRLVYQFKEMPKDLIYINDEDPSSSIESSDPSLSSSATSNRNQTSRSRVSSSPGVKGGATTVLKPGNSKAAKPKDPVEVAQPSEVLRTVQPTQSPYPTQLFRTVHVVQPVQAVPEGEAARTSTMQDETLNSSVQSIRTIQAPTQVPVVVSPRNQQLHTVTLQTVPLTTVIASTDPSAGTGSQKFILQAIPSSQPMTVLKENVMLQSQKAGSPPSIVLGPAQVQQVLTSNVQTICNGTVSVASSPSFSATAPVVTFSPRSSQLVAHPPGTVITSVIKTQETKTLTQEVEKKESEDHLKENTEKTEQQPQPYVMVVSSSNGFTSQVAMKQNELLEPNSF
Chain of ETV1 (P50549 whole entry): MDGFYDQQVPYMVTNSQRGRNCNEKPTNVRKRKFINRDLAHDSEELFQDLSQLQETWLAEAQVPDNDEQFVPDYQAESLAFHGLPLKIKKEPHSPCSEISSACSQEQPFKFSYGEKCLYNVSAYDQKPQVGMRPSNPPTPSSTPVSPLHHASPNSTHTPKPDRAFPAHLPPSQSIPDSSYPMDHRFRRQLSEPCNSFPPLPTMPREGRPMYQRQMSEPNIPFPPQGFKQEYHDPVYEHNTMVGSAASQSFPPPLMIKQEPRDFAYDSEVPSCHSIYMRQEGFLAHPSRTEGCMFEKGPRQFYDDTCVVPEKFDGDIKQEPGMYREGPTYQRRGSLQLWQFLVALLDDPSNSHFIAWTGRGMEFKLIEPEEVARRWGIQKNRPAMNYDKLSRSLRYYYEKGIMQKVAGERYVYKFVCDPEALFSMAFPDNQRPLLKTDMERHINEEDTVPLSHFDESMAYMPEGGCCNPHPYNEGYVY

As for TAAACC, the binding signal in assay [1] was 1.27 fold enrichment (6-mer frequency, TF over GST control); in assay [2] it was 1.22 fold enrichment (6-mer frequency, TF over GST control); in [3], 1.22 fold enrichment (6-mer frequency, TF over GST control); in assay [4] it was 1.21 fold enrichment (6-mer frequency, TF over GST control); in assay [5], 1.26 fold enrichment (6-mer frequency, TF over GST control); in assay [6] it was 1.17 fold enrichment (6-mer frequency, TF over GST control). The binding signal in [7] was 1.19 fold enrichment (6-mer frequency, TF over GST control); in assay [8], 1.31 fold enrichment (6-mer frequency, TF over GST control); in [9], 1.25 fold enrichment (6-mer frequency, TF over GST control); in assay [10], 1.29 fold enrichment (6-mer frequency, TF over GST control); in assay [11], 1.23 fold enrichment (6-mer frequency, TF over GST control); in [12], 1.46 fold enrichment (6-mer frequency, TF over GST control). Besides, the binding signal in [13] was 1.13 fold enrichment (6-mer frequency, TF over GST control); in assay [14], 1.19 fold enrichment (6-mer frequency, TF over GST control); in assay [15], 1.32 fold enrichment (6-mer frequency, TF over GST control); in [16], 1.27 fold enrichment (6-mer frequency, TF over GST control); in assay [17], 1.35 fold enrichment (6-mer frequency, TF over GST control); in [18], 2.11 fold enrichment (6-mer frequency, TF over GST control). Besides, the binding signal in [19] was 1.23 fold enrichment (6-mer frequency, TF over GST control).

The record behind these values is PMC7862700, “An all-to-all approach to the identification of sequence-specific readers for epigenetic DNA modifications on cytosine”.
